Compound activity: PubChem BioAssay, National Center for Advancing Translational Sciences (NCATS)
HT1080 IDH1KD tx: qHTS for induction of synthetic lethality in tumor cells producing 2HG: qHTS for the HT-1080-IDH1KD cell line | HT-1080 IDH1 knockdown viability, ATP luminescence, 48 h | Potency, µM (titrated, usually from 46.1 µM), inactives show at the top dose activity, negative = toxicity, most hits filed as cytotoxic | 360,000 compounds, 2% hits | AID 686971, 2013;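 note: potency is the fitted concentration of half-maximal effect; 0% = DMSO wells and -100% = cell-free medium wells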
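Luminescent ATP read-out (CellTiter-Glo, 10 min at room temperature) after 48 h compound exposure at 37 °C gave viability of IDH1-knockdown HT-1080 cells. Activity was normalised to DMSO and cell-free wells, then fitted as concentration-response curves.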
IL1B secr inh: qHTS for Inhibitors of Inflammasome Signaling: IL-1-beta AlphaLISA Primary Screen; THP-1 LPS/ATP IL-1B secretion, AlphaLISA, 16 h; stronger effect = lower value; activity change, % at 57.5 µM; 360,000 compounds, 4.7% hits; AID 743279, 2014; in the data active = activity change below about -50%; inconclusive = mostly about -30% to -49%
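THP-1 cells pretreated 1 hr with compounds (up to 57.5 uM final), then stimulated with LPS (250 ng/mL final) plus ATP (1.25 mM final); secreted IL-1B measured by AlphaLISA after 16 hr, decreased signal indicating inhibition.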
ELG1 repair inh: qHTS screen for small molecules that inhibit ELG1-dependent DNA repair in human embryonic kidney (HEK293T) cells expressing luciferase-tagged ELG1 | HEK293T ELG1-luciferase reporter, luminescence, 16 h; DNA damage induced by 5-fluorouridine | Potency, µM (titrated, usually from 46.1 µM), for the others: at the highest dose activity change, negative = inhibition, usual class: inhibitors | 330,000 compounds, 2.3% hits; note: potency is the fitted concentration of half-maximal effect; nearly all actives have a fitted effect of over 55% in size
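DMSO vehicle served as the neutral condition. Each well held 2,000 cells given 5-fluorouridine plus compound; after 16 hr at 37 °C/5% CO2, ONE-Glo was added and luciferase measured 30 min later.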
DT40 TDP1 no CPT: qHTS for Inhibitors of human tyrosyl-DNA phosphodiesterase 1 (TDP1): qHTS in cells in absence of CPT; DT40 Tdp1-/- hTDP1 cells, no CPT, ATP luminescence, 48 h; Potency, µM (top dose mostly 46.2 µM), without a hit: at the top dose activity change, negative = growth inhibition, most hits filed as inhibitors; 420,000 compounds, 15% hits; AID 686978, 2013; note: potency is the fitted concentration of half-maximal effect; nearly all actives have a fitted effect of over 55% in size
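Stably hTDP1-transfected Tdp1-null chicken DT40 cells were treated with library compounds minus camptothecin and grown for at least 48 hr at 37 °C, after which cellular ATP was quantified by luminescence.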
HT1080NT lethal: qHTS for induction of synthetic lethality in tumor cells producing 2HG: qHTS for the HT-1080-NT fibrosarcoma cell line; 360,000 compounds, 1.6% hits; HT-1080-NT fibrosarcoma viability, CellTiter-Glo ATP luminescence, 48 h; Potency, µM (titrated, usually from 46.1 µM), for the others: top-dose activity, negative = less viability, actives largely listed as cytotoxic;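 note: NT is the 2HG producing partner of a matched IDH1 knockdown line; potency is the fitted concentration of half-maximal effect; 0% = DMSO-treated cells and -100% = media-only wells without cells; nearly all actives have a fitted effect of over 55% in size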
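A 48-hour cytotoxicity screen used HT-1080-NT cells plated 2 hours before compound delivery. ATP-based CellTiter-Glo luminescence measured viability, normalized to DMSO and no-cell controls.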
DT40 TDP1 CPT: qHTS for Inhibitors of human tyrosyl-DNA phosphodiesterase 1 (TDP1): qHTS in cells in presence of CPT. chicken DT40 Tdp1-/-;hTDP1 cells + 20 nM CPT, ATP luminescence, 48 h. Potency, µM (doses to about 46.2 µM), for inactives: at the highest dose activity change, negative = growth inhibition, usual class: inhibitors. 420,000 compounds, 12% hits. AID 686979, 2013; note: potency is the fitted concentration of half-maximal effect; nearly all actives have a fitted effect of over 55% in size
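Chicken DT40 Tdp1-/- cells stably complemented with human TDP1 were seeded at 400 cells/well in medium containing 20 nM camptothecin, exposed to pin-transferred compounds, and grown at 37 °C for at least 48 hr. Viability was read as ATP luminescence.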
* marks the source's active call; other numbers are inactive results; [ ] = another dose, or the depositor's remark. A selection: hits, their analogues and other compounds. The true share with any hit is near 19%. Unless noted, calls come from the whole dose curve; as a rule, active = well fitted curve in the direction sought with a large enough effect; inconclusive = small, poorly fitted or top-dose-only effect, or another doubt; inactive = no such curve, though single readings can be large; an effect the other way counts as inactive or inconclusive. Unless noted, % is set by controls: 0 for no effect and ±100 for the full control effect.

COC(=O)COc1ccc(C2C(C(=O)OC)=C(C)NC3=C2C(=O)c2ccccc23)cc1OC (configuration not stated) was read as DT40 TDP1 no CPT 0% and DT40 TDP1 CPT 8%.
Screening Cn1ncc(C(=O)N2CCN(c3ccccc3)CC2)c1C1CCN(C(=O)OC(C)(C)C)CC1 returned DT40 TDP1 no CPT -28% and DT40 TDP1 CPT -4%.
Screening CC(Oc1ccc(Br)cc1)C(=O)Nc1cc(Cl)ccc1N1CCN(C)CC1 (configuration not stated) returned HT1080 IDH1KD tx 21µM*, IL1B secr inh -86*, ELG1 repair inh -20%, DT40 TDP1 no CPT inconclusive, HT1080NT lethal 13µM* and DT40 TDP1 CPT inconclusive.
Clc1ccc(N=NN2CCOCC2)cc1 was read as HT1080 IDH1KD tx 6%, IL1B secr inh 10, ELG1 repair inh inconclusive, DT40 TDP1 no CPT -23%, HT1080NT lethal 23% and DT40 TDP1 CPT 0%.
Screening Cn1cccc1C(=O)C(=O)Nc1ccc(F)c(F)c1 returned HT1080 IDH1KD tx 12%, IL1B secr inh 0, ELG1 repair inh inconclusive, DT40 TDP1 no CPT -1%, HT1080NT lethal 10% and DT40 TDP1 CPT -3%.
CC(=O)NC(c1cccc([N+](=O)[O-])c1)c1ccc2cccnc2c1O (configuration not stated) was read as HT1080 IDH1KD tx inconclusive, IL1B secr inh 189, ELG1 repair inh inconclusive, DT40 TDP1 no CPT 1µM*, HT1080NT lethal inconclusive and DT40 TDP1 CPT 2.6µM*.
For COc1ccccc1CNC(=S)Nc1ccc(F)cc1 the results were HT1080 IDH1KD tx 6%, IL1B secr inh 10, ELG1 repair inh -22%, DT40 TDP1 no CPT 5.2µM*, HT1080NT lethal 7% and DT40 TDP1 CPT 3%.
`COc1cc2c(cc1OC)CN(C(=O)c1ccc(N3CCCC3)c([N+](=O)[O-])c1)CC2` gave HT1080 IDH1KD tx 1%, IL1B secr inh -56*, ELG1 repair inh inconclusive, DT40 TDP1 no CPT 23µM*, HT1080NT lethal -1% and DT40 TDP1 CPT 21µM*.
`COc1ccc(CCN2CCC(Nc3nc4ccccc4n3Cc3ccc(F)cc3)CC2)cc1` gave HT1080 IDH1KD tx 8.2µM*, IL1B secr inh -67*, ELG1 repair inh -21%, DT40 TDP1 no CPT 7.3µM*, HT1080NT lethal 15µM* and DT40 TDP1 CPT 15µM*.
`Cc1cccnc1NC(=O)c1ccc(S(=O)(=O)N2CCCCCC2)cc1` gave HT1080 IDH1KD tx 10%, IL1B secr inh -4, ELG1 repair inh 1%, DT40 TDP1 no CPT -9%, HT1080NT lethal -1% and DT40 TDP1 CPT -10%.
Screening Cc1cc(C(=O)OCC(=O)NC(=O)C2CCCCC2)ccc1[N+](=O)[O-] returned DT40 TDP1 no CPT 7% and DT40 TDP1 CPT -4%.
Cc1ccc(C(=O)OCC(=O)NC2CCCC(C)C2C)cc1S(=O)(=O)N1CCCCC1 (configuration not stated) was read as HT1080 IDH1KD tx -3%, IL1B secr inh 9, ELG1 repair inh inconclusive, DT40 TDP1 no CPT inconclusive, HT1080NT lethal -18%[9.24 µM] and DT40 TDP1 CPT 21µM*.
`COc1ccc2c(c1)OC[C@H]1[C@H]2N2C(=O)CN(Cc3ccc(Cl)cc3)C(=O)[C@@]2(C)[C@H]1c1ccccc1` gave HT1080 IDH1KD tx -1%, IL1B secr inh inconclusive, ELG1 repair inh -29%, DT40 TDP1 no CPT inconclusive, HT1080NT lethal -6% and DT40 TDP1 CPT 8.2µM*.
`Cc1cc(C)c(OCC(=O)N(Cc2ccc(N(C)C)cc2)Cc2ccco2)c(C)c1` gave DT40 TDP1 no CPT 7.3µM* and DT40 TDP1 CPT 12µM*.
Screening CCOc1ccc(CC(=N)C2=C(O)CC(C)(C)CC2=O)cc1OCC returned HT1080 IDH1KD tx 10%, IL1B secr inh 30, ELG1 repair inh 10%, DT40 TDP1 no CPT -19%, HT1080NT lethal 11% and DT40 TDP1 CPT 23%.
